BAZ2B inh: BAZ2B (human) inhibition | actives 4.4% (n = 360,000) | AlphaScreen BAZ2B-H3K14Ac peptide displacement | Potency, µM (doses to about 114 µM), inactives show at the top dose activity change, negative = inhibition, usual class: inhibitors; note: potency is the fitted concentration of half-maximal effect; % is set by controls: 0 for no effect and ±100 for the full control effect; nearly all actives have a fitted effect of over 60% in size
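Protein-peptide AlphaScreen: BAZ2B 50 nM, b-H3K14Ac 50 nM, 1x PBS pH 7.4 + 0.01% Tween-20. Preincubation 30 min RT; cpd 30 min RT (top 110 uM); beads 20 min RT, light-protected.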
G9a inh: inhibitors of human histone lysine methyltransferase G9a; Q96KQ7; G9a H3K9 monomethylation, AlphaScreen, 2 h; Potency, µM (highest dose often 102 µM), for the others: top-dose activity, negative = inhibition, usual class: inhibitors; actives 8.8% (n = 350,000); note: potency is the fitted concentration of half-maximal effect; % is set by controls: 0 for no effect and ±100 for the full control effect; nearly all actives have a fitted effect of over 75% in size
Target sequence (Q96KQ7 913-1193 limits assumed): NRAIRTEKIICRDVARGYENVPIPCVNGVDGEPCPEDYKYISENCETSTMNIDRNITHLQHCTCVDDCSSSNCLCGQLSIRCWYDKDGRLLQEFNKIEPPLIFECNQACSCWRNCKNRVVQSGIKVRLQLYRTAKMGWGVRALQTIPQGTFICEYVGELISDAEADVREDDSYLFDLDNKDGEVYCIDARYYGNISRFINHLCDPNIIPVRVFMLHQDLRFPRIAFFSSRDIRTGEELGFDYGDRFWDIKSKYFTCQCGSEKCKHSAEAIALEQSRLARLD
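Enzyme 20 nM + cpd, 15 min RT; add b-H3K9 pep 500 nM / SAM 20 uM; 2 h RT; anti-H3K9me1 Ab 0.5 ug/mL + SA donor / anti-rabbit acceptor beads 20 ug/mL each, 10 min; AlphaScreen read.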
Six1-Eya2 inh: Six1/Eya2 interaction inhibition; AlphaScreen GST-Six1/His-Eya2 binding, biochemical; hits give low values; Q15475+O00167; AID 651725; actives 0.56% (n = 360,000); activity change, % (no concentration beside the values); in the data active = activity change below about -65%; inconclusive = mostly about -30% to -63%; note: % is set by controls: 0 for no effect and ±100 for the full control effect
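AlphaScreen luminescence read after one hour at 37 °C in darkness. Pin-transferred compounds met GST-Six1 and His-Eya2 protein (5X stock 250 nM/500 nM) plus glutathione donor and Ni-chelate acceptor beads (5X, 50 ug/mL).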
JMJD2A Tudor: blocks the human JMJD2A Tudor domain | O75164 | Potency, µM (series often up to 114 µM), inactives show top-dose activity change, negative = inhibition, actives largely listed as inhibitors | actives 4.4% (n = 390,000) | AlphaScreen JMJD2A-Tudor / H3K4me3 peptide binding; note: potency is the fitted concentration of half-maximal effect; % is set by controls: 0 for no effect and ±100 for the full control effect; nearly all actives have a fitted effect of over 50% in size
CtBP-E1A blk: blocks the CtBP interaction with E1A | AlphaScreen GST-E1A/His-CtBP binding, 1536-well; hits give low values | activity change, % (concentration not given with the values) | actives 0.49% (n = 340,000) | AID 651724; in the data active = activity change below about -65%; inconclusive = mostly about -30% to -63%; note: % is set by controls: 0 for no effect and ±100 for the full control effect
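Homogeneous bead-based format: GST-tagged E1A captured on glutathione donor beads, His-tagged CtBP on nickel acceptor beads; compounds precede bead addition by 2 h at 37 °C.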
HP1b chromo inh: inhibitors of HP1-beta chromodomain binding to methylated histone tails. AlphaScreen HP1-beta / biotin-H3K9me3 peptide binding. Potency, µM (titrated, usually from 114 µM), for inactives: at the top dose activity change, negative = inhibition, usual class: inhibitors. actives 0.56% (n = 390,000); note: potency is the fitted concentration of half-maximal effect; nearly all actives have a fitted effect of over 70% in size
Target sequence (P83916 whole entry, looked up): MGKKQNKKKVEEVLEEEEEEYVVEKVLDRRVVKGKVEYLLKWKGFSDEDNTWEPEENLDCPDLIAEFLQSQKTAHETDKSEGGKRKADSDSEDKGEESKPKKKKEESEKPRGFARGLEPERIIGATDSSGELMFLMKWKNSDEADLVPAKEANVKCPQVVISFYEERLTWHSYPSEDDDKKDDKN
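AlphaScreen: HP1-beta (50 nM) preformed 30 min with biotin-H3(1-18)K9me3 peptide (50 nM) in PBS pH 7.4, 0.01% Tween-20. Compound added for 30 min at RT, then streptavidin donor/nickel chelate acceptor beads (10 ug/mL) for 30 min.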
The depositor's hits bear a star; [ ] = dose if it differs, or a comment. Rows were chosen to be rich in hits. Some 10% of all compounds tested hit in one or more screens of this group. Unless noted, calls come from the whole dose curve; as a rule, active = well fitted inhibition curve with a large enough effect; inconclusive = small, poorly fitted or top-dose-only effect; inactive = no such curve, though single readings can be large or run the other way.

How did O=C(c1ccc2ccccc2c1)N1CCN(c2ccc([N+](=O)[O-])c(N3CCOCC3)c2)CC1 do in these assays?
BAZ2B inh: inconclusive; G9a inh: inconclusive; Six1-Eya2 inh: -23.8; JMJD2A Tudor: inconclusive; CtBP-E1A blk: -12.4; HP1b chromo inh: inconclusive

Results for O=C(c1ccc(C(F)(F)F)cc1)N1CCC(=O)N(C(COCc2ccc(C(F)(F)F)cc2)Cc2ccccc2)CC1 (configuration not stated) ?
BAZ2B inh: inconclusive; G9a inh: 44.7µM*; Six1-Eya2 inh: -16.9; JMJD2A Tudor: -5.0%; CtBP-E1A blk: -2.1; HP1b chromo inh: 44.2%

Results for CCCCn1c(N)c(N(CCOC)C(=O)C2CCCN(C(=O)c3ccc(Cl)cc3)C2)c(=O)[nH]c1=O (configuration not stated) ?
BAZ2B inh: -9.0%; G9a inh: 28.2µM*; Six1-Eya2 inh: 8.5; JMJD2A Tudor: -7.6%; CtBP-E1A blk: 6.2; HP1b chromo inh: 35.0%

What do the screens show for `CC(C)(C)C(=O)Nc1sc2c(c1C(=O)Nc1ccccn1)CCCC2`?
BAZ2B inh: 5.8%; G9a inh: -8.6%; Six1-Eya2 inh: 5.6; JMJD2A Tudor: 44.7µM*; CtBP-E1A blk: -23.9; HP1b chromo inh: 11.5%

Results for O=[N+]([O-])c1ccccc1CNc1ccc(F)c(Cl)c1 ?
BAZ2B inh: 50.1µM*; G9a inh: inconclusive; Six1-Eya2 inh: -23.9; JMJD2A Tudor: inconclusive; CtBP-E1A blk: -18.4; HP1b chromo inh: -28.7%

What do the screens show for `COc1cccc(NC(=O)CSc2nccn2-c2cccc(OC)c2)c1`?
BAZ2B inh: inconclusive; G9a inh: 39.8µM*; Six1-Eya2 inh: -12.6; JMJD2A Tudor: inconclusive; CtBP-E1A blk: -12.5; HP1b chromo inh: -25.1%

What do the screens show for `Cc1ccc(N2CC(C(=O)Nc3ccccc3C(=O)NC3CCCCC3)CC2=O)cc1C` (configuration not stated)?
Six1-Eya2 inh: -7.7; JMJD2A Tudor: 20µM*; CtBP-E1A blk: -7.3; HP1b chromo inh: -11.0%

How did CCCCN(C(=O)C1CC(=O)N(CCc2ccc(OC)c(OC)c2)C1)c1c(N)n(CCCC)c(=O)[nH]c1=O (configuration not stated) do in these assays?
BAZ2B inh: -22.7%; G9a inh: 15.8µM*; Six1-Eya2 inh: 5.5; JMJD2A Tudor: -3.8%; CtBP-E1A blk: -20.3; HP1b chromo inh: 18.4%

Results for COC(=O)/C(=C\c1ccc([N+](=O)[O-])cc1)NC(=O)c1ccccc1 ?
Six1-Eya2 inh: -24.9; JMJD2A Tudor: -9.0%; CtBP-E1A blk: -91.4*; HP1b chromo inh: -1.5%[57 µM]

Results for COc1ccc(-c2cc3ccc(O)c(CN4CCC(C)CC4)c3oc2=O)cc1OC ?
BAZ2B inh: 8.2%; G9a inh: 0.5%[59 µM]; JMJD2A Tudor: -8.1%; HP1b chromo inh: 18.2%[57 µM]

What do the screens show for `CCC(C)NC(=O)CCCc1nnc2n(CC(C)C)c(=O)c3sccc3n12` (configuration not stated)?
BAZ2B inh: -37.3%; G9a inh: -5.0%[59 µM]; JMJD2A Tudor: -2.2%; HP1b chromo inh: 18.1%

How did CCc1ccccc1N1CC(c2nc3ccccc3n2CCOc2ccc(Cl)c(C)c2)CC1=O (configuration not stated) do in these assays?
BAZ2B inh: 8.0%; G9a inh: 14.7%[59 µM]; JMJD2A Tudor: -30.9%; HP1b chromo inh: 35.9%

Results for CC(=O)Oc1cccc(N2C(=O)C3C4C=CC(C4=C(C)C)C3C2=O)c1 (configuration not stated) ?
BAZ2B inh: -5.1%; G9a inh: -39.6%[2.33 µM]; Six1-Eya2 inh: -2.5; JMJD2A Tudor: inconclusive; CtBP-E1A blk: -3.7; HP1b chromo inh: inconclusive

How did O=C(c1ccco1)N1CCN(C(=O)c2ccc(-c3ccc([N+](=O)[O-])cc3)o2)CC1 do in these assays?
Six1-Eya2 inh: -14.8; JMJD2A Tudor: 39.8µM*; CtBP-E1A blk: 5.0; HP1b chromo inh: -32.9%

What do the screens show for `Cc1ccc(S(=O)(=O)N2CCN(C(=O)Cc3ccc(S(=O)(=O)N4CCOCC4)s3)CC2)cc1`?
BAZ2B inh: -18.1%; G9a inh: 79.4µM*; Six1-Eya2 inh: 2.9; JMJD2A Tudor: -8.2%; CtBP-E1A blk: 1.1; HP1b chromo inh: 36.0%

Results for Cc1cccc(N2CCN(C(=O)Cn3c(C)c4cnn(-c5ccccc5)c(=O)c4c3C)CC2)c1C ?
BAZ2B inh: inconclusive; G9a inh: -24.4%[59 µM]; JMJD2A Tudor: -32.9%; HP1b chromo inh: 13.1%

Results for Cc1ccc(NC(=O)C2CCN(S(=O)(=O)c3ccc4[nH]c5c(c4c3)CCCCC5)CC2)cc1 ?
BAZ2B inh: -13.9%; G9a inh: -36.5%[59 µM]; JMJD2A Tudor: -22.1%; HP1b chromo inh: 27.3%

What do the screens show for `CN(CC(=O)Nc1cccc(F)c1)C(=O)c1ccc(C2SCCS2)cc1`?
BAZ2B inh: -6.5%; G9a inh: 31.0%[59 µM]; Six1-Eya2 inh: 6.0; JMJD2A Tudor: -14.4%; CtBP-E1A blk: -22.4; HP1b chromo inh: 25.4%

What do the screens show for `CCOC(=O)Cc1csc(NC(=O)c2ccc(Br)o2)n1`?
BAZ2B inh: inconclusive; G9a inh: 8.6%; Six1-Eya2 inh: 1.6; JMJD2A Tudor: -16.4%; CtBP-E1A blk: 0.7; HP1b chromo inh: 23.6%

How did COc1cc(C(=O)NCCSc2c(C)[nH]c3ccccc23)cc(OC)c1OC do in these assays?
BAZ2B inh: -25.3%; G9a inh: -7.4%[59 µM]; JMJD2A Tudor: inconclusive; HP1b chromo inh: 22.9%

What do the screens show for `Cc1nn(-c2ccccc2)c(Cl)c1/C=N/Nc1ccc(Cl)c(C(=O)O)c1`?
BAZ2B inh: inconclusive; G9a inh: 3.55µM*; Six1-Eya2 inh: inconclusive; JMJD2A Tudor: inconclusive; CtBP-E1A blk: -6.2; HP1b chromo inh: inconclusive

What do the screens show for `Cc1nc2ccc(N=NC3=C(O)CC(C)(C)CC3=O)cc2s1`?
BAZ2B inh: inconclusive; G9a inh: inconclusive; Six1-Eya2 inh: -1.2; JMJD2A Tudor: inconclusive; CtBP-E1A blk: -10.0; HP1b chromo inh: -14.6%

What do the screens show for `COc1cc(NC(C)CCc2ccccc2)cc(OC)c1OC` (configuration not stated)?
BAZ2B inh: inconclusive; Six1-Eya2 inh: -21.1; JMJD2A Tudor: 44.7µM*; CtBP-E1A blk: -6.5; HP1b chromo inh: inconclusive

Results for CCOCCCNC(=O)CNC(=S)N(Cc1ccc(C)cc1)Cc1ccco1 ?
BAZ2B inh: -38.4%; G9a inh: 10µM*; Six1-Eya2 inh: 12.0; JMJD2A Tudor: -23.2%; CtBP-E1A blk: 6.2; HP1b chromo inh: -13.3%

How did CCOC(=O)c1ccc(-n2c(CC)nc3ccccc3c2=O)cc1 do in these assays?
BAZ2B inh: -1.3%; G9a inh: 10.4%

How did COc1ccc(COc2cccc3ccc(C)nc23)cc1F do in these assays?
BAZ2B inh: 14.6%; G9a inh: 28.5%; Six1-Eya2 inh: 6.8; JMJD2A Tudor: -0.4%; CtBP-E1A blk: -6.6; HP1b chromo inh: 28.8%

What do the screens show for `COCCn1c(=S)[nH]c2ccccc21`?
BAZ2B inh: -37.0%; G9a inh: 39.8µM*; Six1-Eya2 inh: -1.3; JMJD2A Tudor: -11.5%[57.1 µM]; CtBP-E1A blk: -4.0; HP1b chromo inh: 41.9%
